# Sfp inh: Sfp phosphopantetheinyl transferase inhibition; Q9F4F7; Biochemical Sfp PPTase activity, qHTS; Potency, µM, inactives show largest response in the series, negative = inhibition, usual class: inhibitors; 310,000 compounds, 3.5% hits;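 also: the enzyme is Sfp with the accession as filed and its product quenches rhodamine fluorescence; potency is read from the fitted curve at half-maximal effect; 0% = enzyme reaction without inhibitor and -100% = no enzyme wells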
#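 Fluorescence-quenching assay with 15 nM Sfp, 5 uM rhodamine-CoA and 12.5 uM BHQ-2-labelled ybbR peptide in pH 7.6 Hepes/MgCl2 buffer. Enzyme was pre-incubated with compound for 15 min at room temperature. Rate was taken from the 30-min fluorescence change (525/598 nm).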
# G9a inh: blocks human histone lysine methyltransferase G9a; Q96KQ7; G9a H3K9 monomethylation, AlphaScreen, 2 h; Potency, µM (highest dose often 102 µM), without a hit: top-dose activity, negative = inhibition, hits mostly inhibitors; 350,000 compounds, 8.8% hits; AID 504332; also: potency is read from the fitted curve at half-maximal effect; nearly all actives have a fitted effect of over 75% in size
# Target sequence (Q96KQ7 913-1193 limits assumed): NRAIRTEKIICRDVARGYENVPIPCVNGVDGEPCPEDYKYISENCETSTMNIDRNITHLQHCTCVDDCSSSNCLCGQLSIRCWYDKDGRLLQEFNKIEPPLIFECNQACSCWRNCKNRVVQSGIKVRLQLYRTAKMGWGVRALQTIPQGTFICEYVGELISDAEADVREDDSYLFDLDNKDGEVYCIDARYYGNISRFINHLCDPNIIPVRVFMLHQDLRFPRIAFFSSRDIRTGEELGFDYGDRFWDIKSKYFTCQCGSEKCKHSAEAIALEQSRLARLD
#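 Signal arises when biotinylated H3K9 peptide, once monomethylated, bridges streptavidin donor and antibody-captured acceptor beads. Enzyme at 20 nM was preincubated 15 min with test compounds; peptide 500 nM and SAM 20 uM then reacted for 2 h.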
# PLK1 PBD inh: PLK1 (human) polo-box domain binding inhibition; Plk1 PBD binding of FITC phosphopeptide, fluorescence polarization; 360,000 compounds, 2.8% hits; Potency, µM, without a hit: max response, negative = inhibition, usual class: inhibitors; P53350; also: potency is read from the fitted curve at half-maximal effect; series mostly up to about 57 µM; nearly all actives have a fitted effect of over 65% in size
# MmCpn inh: inhibitors of Methanococcus maripaludis chaperonin TRiC (MmCpn); purified Mm-Cpn ATPase, ADP Transcreener TR-FRET; Potency, µM (top dose mostly 76.9 µM), without a hit: at the top dose activity, negative = inhibition, hits mostly inhibitors; 330,000 compounds, 0.031% hits; AID 504842; also: potency is read from the fitted curve at half-maximal effect; nearly all actives have a fitted effect of over 80% in size
#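 ATPase read-out: TR-FRET ADP immunoassay (anti-ADP Eu cryptate vs ADP-d2), ex 320 nm, em 590/665 nm; signal drops as ADP forms. Enzyme 25 nM, ATP 10 uM, 30 min at 37°C after 10 min compound preincubation.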
# VDR inh: vitamin D3 receptor (human) inhibition; 400,000 compounds, 0.93% hits; Potency, µM, inactives show max response, negative = inhibition, most hits filed as inhibitors; P11473; VDR-SRC2-3 peptide fluorescence polarization, 2 h; also: potency is read from the fitted curve at half-maximal effect
# Target sequence (P11473 whole entry, looked up): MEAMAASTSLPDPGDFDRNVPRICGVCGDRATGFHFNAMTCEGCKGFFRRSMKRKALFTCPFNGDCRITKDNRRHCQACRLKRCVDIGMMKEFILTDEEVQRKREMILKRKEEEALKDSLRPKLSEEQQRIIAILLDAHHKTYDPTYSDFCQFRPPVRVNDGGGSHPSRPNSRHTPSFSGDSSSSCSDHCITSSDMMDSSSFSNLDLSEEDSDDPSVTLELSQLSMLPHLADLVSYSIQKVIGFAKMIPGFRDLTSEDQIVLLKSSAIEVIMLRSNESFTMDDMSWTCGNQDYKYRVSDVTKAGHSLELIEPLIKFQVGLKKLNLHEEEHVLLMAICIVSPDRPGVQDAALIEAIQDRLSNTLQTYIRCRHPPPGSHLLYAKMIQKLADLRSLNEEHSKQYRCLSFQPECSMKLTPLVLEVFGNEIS
#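 FP read-out; VDR + SRC2-3 coactivator peptide; 23 nl compound by pintool; 2 h RT incubation; reagents held at 4 deg C, protected from light.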
# CCT modulator: changes cytosolic chaperonin activity; AID 651819; purified chaperonin ATPase assay, HTRF ADP detection, 30 min; activity change, % (test concentration not listed), hits read low; 360,000 compounds, 0.3% hits; in the data active = activity change below about -30%
#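 Nucleotide hydrolysis assay: TRiC at 20–40 nM final (set by batch activity) with 10 uM ATP, 30 min at 37 °C, in presence of 76 uM compound. Detection by competitive ADP HTRF, 30 min ambient.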
# Numbers without * were called inactive; ? = inconclusive; · = no result shown; [ ] = remark or other dose. Sampled rows, rich in hits. Any-hit rate of the full collection: about 10%. Unless noted, calls follow the shape of the dose curve; as a rule, active = well fitted curve in the direction sought with a large enough effect; inconclusive = small, poorly fitted or top-dose-only effect, or another doubt; inactive = no such curve, though single readings can be large; an effect the other way counts as inactive or inconclusive. Unless noted, % is scaled to controls: 0 for no effect and ±100 for the full control effect.
SMILES,Sfp inh,G9a inh,PLK1 PBD inh,MmCpn inh,VDR inh,CCT modulator
O=C(NCc1cccnc1)c1cc(-c2ccco2)on1,?,39.8µM*,-7.0%,1.5%,-9.1%,-1.2
Cn1c(=O)cc(SCC(=O)Nc2cccc(C#N)c2)c2ccc(Cl)cc21,·,?,·,·,4.3%,·
COc1ccc(C(=O)Nc2ccc3nc(SCC(=O)N(C)c4ccccc4)sc3c2)cc1,·,16.9%[59 µM],·,·,-2.7%,·
CC(C)c1ccc(C(=O)Nc2nnc(S(=O)(=O)N3CCCCC3)s2)cc1,20.8%,22.8%,-11.9%,?,4.2%,-0.9
Cc1nc(-c2cccc(Cl)c2)n[nH]1,2.6%,?,-1.0%,1.1%,6.5%,1.9
COCCn1c(=O)cnc2cnc(N3CCN(C)CC3)nc21,-6.4%,-1.1%[0.501 µM],·,·,-3.3%,·
Cc1ccccc1N=CC=C1OC(C)(C)C(C)(C)O1,?,39.8µM*,-6.5%,-0.6%,-2.0%,-2.1
N#CC(c1ccc(Cl)cc1)c1c(Cl)cc(-n2ncc(=O)[nH]c2=O)cc1Cl (stereo not drawn),-8.6%,?,·,·,28.2µM*,·
O=C1ON=C(c2ccc(Cl)cc2)/C1=C/c1ccc(O)cc1,22.4µM*,50.1µM*,0.474µM*,-11.0%,?,-0.8
CCCCCN1CC(=O)N2Cc3[nH]c4ccccc4c3C[C@H]2C1=O,15.7%,-14.3%,-9.9%,-0.3%,17.8%,1.5
Cc1cc(C)cc(OCC(=O)Nc2ccc(Cl)c(-c3nc4ncccc4o3)c2)c1,·,-1.7%[59 µM],·,·,3.0%,·
CCOC(=O)CSC1=NC(=O)/C(=C/c2ccc(Br)cc2)S1,56.2µM*,39.8µM*,0.844µM*,-1.1%,?,-2.5
Cc1ccc(NC(=O)CN(C)Cc2cc(=O)n3ccsc3n2)cc1,11.9%,?,-15.5%,-1.0%,1.7%,-4.5
CN1CCN(CCCNCc2cn(CCC#N)c3ccccc23)CC1,56.2µM*,50.1µM*,-4.1%,-1.3%,-10.2%,-1.4
CC(=O)C(=Cc1ccc(C(=O)O)cc1)C(C)=O,-2.1%,56.2µM*,-8.9%,1.7%,?,-1.7
CC(C)CC(=O)n1sc(NC(=O)c2ccccc2)nc1=O,-4.5%,1.3%[2.33 µM],-6.7%,1.0%,44.7µM*,1.4
COc1cc(/C=C2\SC(=S)N(N3CCOCC3)C2=O)cc(OC)c1OC,-6.7%,12.6µM*,-3.2%,3.4%,-27.1%,-1.9
COC(=O)NC(c1cccc(F)c1)C(C(C)=O)C(=O)OC (stereo not drawn),12.7%,·,·,·,·,·
Cc1cc(C)n2cc(COc3ccc4ccccc4c3)nc2n1,13.3%,4.9%,3.5%,-0.6%,-10.1%,0.8
Cc1ccc(-c2nnc3sc(C4COc5ccccc5O4)nn23)cc1 (stereo not drawn),0.5%,-4.3%[59 µM],-10.4%,0.3%,1.8%,-1.1
Cc1ccc(OCC(=O)OCc2cc(=O)n3ccsc3n2)cc1C,·,4.4%[59 µM],·,·,10.9%,·
O=c1[nH]c2ccc(S(=O)(=O)N3CCN(c4ccccc4F)CC3)cc2s1,5.9%,14.1µM*,-17.3%,0.8%,16.7%,-0.6
Cc1cccc(CCn2c(=O)c3ccccc3n(Cc3ccccc3C)c2=O)c1,·,0.7%[59 µM],·,·,-0.6%,·
O=C(NC(=S)N1CCN(c2ccccn2)CC1)c1ccccc1,-4.0%,39.8µM*,-6.0%,3.6%,-16.4%,-3.2
COc1ccc(OCC(O)COc2ccc(OC)cc2)cc1,9.0%,-8.2%[59 µM],-1.3%,0.7%,4.5%,-3.4
SMILES,Sfp inh,G9a inh,PLK1 PBD inh,MmCpn inh,VDR inh,CCT modulator
O=C(C1CCN(S(=O)(=O)Cc2ccccc2)CC1)N1CCN(c2cccc(Cl)c2)CC1,·,-35.7%[59 µM],·,·,19.2%,·
CCOc1ccc(S(=O)(=O)NCCC(=O)N(C)CC(=O)Nc2ccc(N3CCOCC3)cc2)cc1,·,35.5µM*,-1.9%,0.5%,3.5%,-5.4
CCOCCn1cnc2sc(C(=O)Nc3ccccc3C(=O)OC)c(C)c2c1=O,·,-0.6%[59 µM],·,·,8.0%,·
CCN1CCCC1CNC(=O)c1ccc2c(c1)NC(=O)/C(=C\c1ccc(C)cc1)S2 (stereo not drawn),50.1µM*,50.1µM*,-13.9%,-0.2%,14.3%,1.1
N=C1S/C(=C\c2ccco2)C(=O)N1c1ccc2c(c1)OCO2,?,44.7µM*,-26.4%,-4.4%,-13.4%,0.8
Cc1ccccc1Nc1c(-c2ccc(Cl)cc2)nc2c(C)cccn12,·,-26.9%[59 µM],·,·,-6.2%,·
COc1cc2[nH]c3c(Cl)ncnc3c2cc1OC,-9.3%,?,-3.1%,-0.3%,-6.8%,-0.5
Cc1cc2c(cc(C(=O)NCc3cccnc3)n2Cc2ccc(Cl)cc2)o1,44.7µM*,?,-10.1%,-0.4%,-2.9%,-5.3
CCCCCNC(=O)C(c1cc2ccccc2o1)n1c(=O)c(-c2ccco2)nc2ccccc21 (stereo not drawn),·,·,7.52µM*,·,·,·
O=c1oc2c(F)cc(F)cc2cc1S(=O)(=O)c1ccc(F)cc1,·,-3.6%[59 µM],·,·,1.1%,·
COc1ccc(C)cc1Nc1cc(C)nc(C)n1,·,5.2%[59 µM],·,·,11.5%,·
Fc1cnc(Cl)nc1NC1CCCCC1,16.3%,-5.9%,21.2µM*,-1.2%,?,0.4
CCCCOC(=O)c1ccc(NC(=O)Cn2nnc3sc4c(c3c2=O)CCCC4)cc1,·,-4.4%[59 µM],·,·,-0.8%,·
Cc1cccc(N(C)C(=O)CN(C)S(=O)(=O)c2ccc3[nH]c4c(c3c2)CCCC4)c1,·,11.2µM*,·,·,3.3%,·
CC1(C)Nc2ccccc2N(Cc2ccc([N+](=O)[O-])cc2)C1=O,23.7%,?,-7.6%,3.4%,-8.3%,-2.0
O=[N+]([O-])c1ccccc1/C=C/C=N/n1c(-c2cc(-c3ccccc3)n[nH]2)n[nH]c1=S,17.8µM*,·,?,-0.6%,-7.0%,-2.5
Cc1sc(NC(=O)C2CCCO2)c(C(N)=O)c1C (stereo not drawn),-12.9%,7.94µM*,16.8µM*,-1.1%,?,-0.1
CCN(CC)CCCN1C(=O)c2oc3ccccc3c(=O)c2C1c1cccs1 (stereo not drawn),2.8%,50.1µM*,·,-3.5%,·,·
Cc1nnc(NC(=O)CCSCCC(=O)Nc2nnc(C)s2)s1,-15.2%,50.1µM*,?,0.8%,-14.8%,-1.0
CCCCNc1c([N+](=O)[O-])cc(C)cc1[N+](=O)[O-],7.6%,39.8µM*,2.0%,0.7%,1.6%,-2.2
Cc1ccc(Sc2c(C)nn(C(=O)COc3ccccc3Br)c2C)cc1,·,-5.0%[59 µM],·,·,-6.0%,·
CCOC(=O)c1c(-c2ccc(C)c(C)c2)csc1NC(=O)C1CC=CCC1C(=O)O (stereo not drawn),-6.3%,11.3%,?,-2.1%,-16.2%,-2.2
C/C(=N/NC(N)=S)c1cc2ccc(O)cc2oc1=O,?,·,30.2%,1.7%,-13.5%,-4.4
CCC(=O)[C@]12O[C@@]3(C4C(=O)OCCC41)N(CC)C(C)=C(C(=O)OC)C(c1ccccc1)N3C2=O (stereo partly drawn),15.7%,·,·,·,·,·
